# Data as given in PubChem BioAssay (Tox21).
# A number with no mark means an inactive call. Inconclusive results are not listed. Where a call stands in place of a potency, no number is given. Active and inactive are the calls of the source. Unless noted, the call rests on the fitted dose curve; in most records, active means well fitted curve in the direction sought with a large enough effect in the repeat runs; inconclusive means weak or mixed curves; inactive means no such curve, though single readings can be large; an effect the other way counts as inactive or inconclusive.
# What was measured:
# [1] = qHTS assay to identify small molecule agonists of H2AX (AID 1224845; active means well fitted activation curve with a large enough effect in the signal ratio in the repeat runs, not every such curve was filed as active; the % refers to the signal ratio); details: CHO-K1 phospho-H2AX Ser139 HTRF, 3 h; series mostly up to 154 µM
# Outline: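 Wild-type CHO-K1 cells, plated overnight, exposed 3hr at 37C to 15 concentrations (0.76% DMSO final). Lysed, then HTRF anti-pH2AX (S139) cryptate and anti-H2AX-d2 antibodies, 24 hr room temperature; 665/620 nm emission read.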
# [2] = qHTS assay to identify small molecule agonists of the hypoxia (HIF-1) signaling pathway (AID 1224846; active means well fitted activation curve with a large enough effect in the signal ratio in the repeat runs, not every such curve was filed as active; the % refers to the signal ratio); details: HRE-bla ME-180 cells, beta-lactamase ratio, 17 h; series mostly up to 76.8 µM
# Outline: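 Compounds from the Tox21 10K library, dissolved in DMSO, are tested for induction of a hypoxia response element–controlled beta-lactamase reporter in ME-180 cells. Exposure lasts 17 hrs at 37C after a 5 hr settling period, followed by CCF4-AM FRET substrate.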
# [3] = qHTS assay to identify small molecule antagonists of the estrogen related receptor (ERR) signaling pathway from Tox21 library (AID 1224848); details: ERR reporter cell line, luciferase antagonist mode, 18 h; series mostly up to 92.4 µM; further: nearly all actives have a fitted effect of over 50% in size
# Outline: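 Quantitative high-throughput format: ERR reporter cells (2,000/well) pre-incubated 6 h, treated 18 h at 37 C with compounds in DMSO alongside positive and negative controls, then read by ONE-Glo luminescence.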
# [4] = qHTS assay to identify small molecule agonists of the estrogen related receptor (ERR) signaling pathway from Tox21 library (AID 1224849; calls by dose curve; further: nearly all actives have a fitted effect of over 15% in size); details: ERR reporter cell line, ONE-Glo luciferase, 18 h; at 92.4 µM (top of the series) unless noted
# Outline: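 Cells carrying the ERR reporter were plated and allowed to settle for 6 h, exposed to library compounds for 18 h at 37 C, then lysed with ONE-Glo and luminescence measured.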
# [5] = qHTS RealTime-Glo MT Cell Viability Assay in HepG2 cells - 24 hour (AID 1224867); details: RealTime-Glo luminescence; series mostly up to 76.8 µM; further: nearly all actives have a fitted effect of over 50% in size
# Outline: (§1)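 Cell number in HepG2 cultures estimated from NanoLuc luminescence generated by metabolic reduction of a prosubstrate by living cells. The homogeneous, nonlytic format allowed repeated reads at 0, 8, 16, 24, 32 and 40 h of compound exposure.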
# [6] = qHTS RealTime-Glo MT Cell Viability Assay in HEK293 cells - 32 hour (AID 1224868); details: RealTime-Glo luminescence; series mostly up to 76.8 µM; further: nearly all actives have a fitted effect of over 50% in size; further: potency means the concentration at half of the fitted maximal effect
# Outline: (§2)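 Homogeneous bioluminescent viability format in HEK293 cells (600 cells/well). Following 5 h at 37 C/5% CO2, 23 nL compound was pintooled; the signal was measured repeatedly during 40 h incubation.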
# [7] = A CellTox Green Cytotoxicity Assay to monitor cytotoxicity in HEK293 cells - 0 hour (AID 1224869); details: CellTox Green fluorescence; series mostly up to 76.8 µM; further: nearly all actives have a fitted effect of over 50% in size
# Outline: (§3)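 Cells (HEK293, 600/well) and dye reagent are dispensed together. After 5 h at 37 C, 23 nL compound is pinned in. Plates stay at 37 C for 40 h with fluorescence read at 0h, 8h, 16h, 24h, 32h and 40h.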
# [8] = qHTS RealTime-Glo MT Cell Viability Assay in HepG2 cells - 40 hour (AID 1224870); details: RealTime-Glo luminescence; series mostly up to 76.8 µM; further: nearly all actives have a fitted effect of over 50% in size
# Outline: (§4)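 HepG2 cells (600/well) mixed with RealTime-Glo MT reagent, settled 5 h at 37 C/5% CO2 before compound addition. Nonlytic NanoLuc luminescence from viable-cell prosubstrate reduction read repeatedly during 40 h treatment at 37 C.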
# [9] = A CellTox Green Cytotoxicity Assay to monitor cytotoxicity in HEK293 cells - 40 hour (AID 1224871); details: CellTox Green fluorescence; series mostly up to 76.8 µM; further: nearly all actives have a fitted effect of over 45% in size
# Outline: as §3
# [10] = qHTS RealTime-Glo MT Cell Viability Assay in HEK293 cells - 16 hour (AID 1224872); details: RealTime-Glo luminescence; series mostly up to 76.8 µM; further: nearly all actives have a fitted effect of over 50% in size; further: potency means the concentration at half of the fitted maximal effect
# Outline: as §2
# [11] = qHTS RealTime-Glo MT Cell Viability Assay in HepG2 cells - 8 hour (AID 1224873); details: RealTime-Glo luminescence; series mostly up to 76.8 µM; further: nearly all actives have a fitted effect of over 55% in size
# Outline: as §4
# [12] = qHTS RealTime-Glo MT Cell Viability Assay in HEK293 cells - 40 hour (AID 1224874); details: RealTime-Glo luminescence; max response: stronger effect = lower value; further: nearly all actives have a fitted effect of over 50% in size; further: potency means the concentration at half of the fitted maximal effect
# Outline: (§5)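 Real-time viability in HEK293: signal arises when living cells convert a prosubstrate for NanoLuc in the medium, so luminescence tracks viable cell number. Compound (23 nL, DMSO) added 5 h post-seeding; kinetic reads at 0–40 h, 37 C.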
# [13] = A CellTox Green Cytotoxicity Assay to monitor cytotoxicity in HEK293 cells - 24 hour (AID 1224875); details: CellTox Green fluorescence; series mostly up to 76.8 µM; further: nearly all actives have a fitted effect of over 45% in size
# Outline: as §3
# [14] = A CellTox Green Cytotoxicity Assay to monitor cytotoxicity in HepG2 cells - 16 hour (AID 1224876); details: CellTox Green fluorescence; series mostly up to 76.8 µM; further: nearly all actives have a fitted effect of over 45% in size
# Outline: (§6)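 Cells and non-lytic dye reagent are dispensed together (600 HepG2 cells/well) and incubated 5 h before DMSO compound transfer. Kinetic fluorescence is then recorded in the same wells during 40 h at 37 C.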
# [15] = qHTS RealTime-Glo MT Cell Viability Assay in HepG2 cells - 32 hour (AID 1224877); details: RealTime-Glo luminescence; series mostly up to 76.8 µM; further: nearly all actives have a fitted effect of over 55% in size
# Outline: as §1
# [16] = A CellTox Green Cytotoxicity Assay to monitor cytotoxicity in HepG2 cells - 24 hour (AID 1224878); details: CellTox Green fluorescence; series mostly up to 76.8 µM; further: nearly all actives have a fitted effect of over 45% in size
# Outline: as §6
# [17] = A CellTox Green Cytotoxicity Assay to monitor cytotoxicity in HepG2 cells - 40 hour (AID 1224879); details: CellTox Green fluorescence; series mostly up to 76.8 µM; further: nearly all actives have a fitted effect of over 40% in size
# Outline: as §6
# [18] = qHTS RealTime-Glo MT Cell Viability Assay in HEK293 cells - 0 hour (AID 1224880); details: RealTime-Glo luminescence; series mostly up to 76.8 µM
# Outline: as §5
# [19] = A CellTox Green Cytotoxicity Assay to monitor cytotoxicity in HEK293 cells - 32 hour (AID 1224881); details: CellTox Green fluorescence; series mostly up to 76.8 µM; further: nearly all actives have a fitted effect of over 40% in size
# Outline: as §3
# [20] = qHTS assay to identify small molecule agonists of H2AX - cell viability counter screen (AID 1224847; calls by dose curve; further: top concentration of the series differs between compounds; nearly all actives have a fitted effect of over 30% in size); details: CHO-K1 viability, CellTiter-Glo luminescence, 3 h; series mostly up to 154 µM
# Outline: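 CHO-K1 cells plated overnight at 37C, then exposed 3 h at 37C to compounds at 15 concentrations (0.76% DMSO final). Viability by CellTiter-Glo luminescence after 30 min at room temperature.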
smiles,measurement,setting,value
O=C(O)c1cccc(Oc2ccccc2)c1,Potency,[1],inactive
same,outcome,[2],inactive
same,Potency,[3],inactive
same,"activity change, positive = activation",[4],-1.12%
same,Potency,[5],inactive
same,Potency,[6],inactive
same,Potency,[7],inactive
same,Potency,[8],inactive
same,Potency,[9],inactive
same,Potency,[10],inactive
same,Potency,[11],inactive
same,max response,[12],-1.97%
same,Potency,[13],inactive
same,Potency,[14],inactive
same,Potency,[15],inactive
same,Potency,[16],inactive
same,Potency,[17],inactive
same,Potency,[18],inactive
same,Potency,[19],inactive
C=C(C)c1ccccc1,Potency,[1],inactive
same,Potency,[20],inactive
same,Potency,[5],inactive
same,Potency,[6],inactive
same,Potency,[7],inactive
same,Potency,[8],inactive
same,Potency,[9],inactive
same,Potency,[10],inactive
same,Potency,[11],inactive
same,max response,[12],1.05%
same,Potency,[13],inactive
same,Potency,[14],inactive
same,Potency,[15],inactive
same,Potency,[16],inactive
same,Potency,[17],inactive
same,Potency,[18],inactive
same,Potency,[19],inactive
CC(=O)C(C)=O,Potency,[1],inactive
same,Potency,[20],inactive
same,Potency,[5],inactive
same,Potency,[6],inactive
same,Potency,[8],inactive
same,Potency,[9],inactive
same,Potency,[11],inactive
same,max response,[12],13.9%
same,Potency,[13],inactive
same,Potency,[14],inactive
same,Potency,[15],inactive
same,Potency,[16],inactive
same,Potency,[18],inactive
same,Potency,[19],inactive
CC(CN(CCN(CC(C)OCCO)CC(C)OCCO)CC(C)OCCO)OCCO (configuration not stated),Potency,[1],inactive
same,outcome,[2],inactive
same,Potency,[6],23.7 µM (active)
same,Potency,[7],inactive
same,Potency,[8],inactive
same,Potency,[10],18.8 µM (active)
same,Potency,[11],inactive
same,Potency,[12],23.7 µM (active)
same,Potency,[13],inactive
same,Potency,[14],inactive
same,Potency,[15],inactive
same,Potency,[18],inactive
